From the supplement of paper PMC3334620
Whole data set: some 33,000 sequences, median “E-score (-0.5 to 0.5)” near -0.054, cut for the highest 2% near 0.35. The sample as a whole holds a higher share of the highest values than the screen did.

The sequences below were run against T1, Stb5 (UniProt P38699) (assay: PBM E-score (8-mer binding enrichment) (E-score (-0.5 to 0.5)); higher = stronger / more preferred TF binding). Conditions: protein concentration: 200 nM; construct: GST-full length.
T1 sequence: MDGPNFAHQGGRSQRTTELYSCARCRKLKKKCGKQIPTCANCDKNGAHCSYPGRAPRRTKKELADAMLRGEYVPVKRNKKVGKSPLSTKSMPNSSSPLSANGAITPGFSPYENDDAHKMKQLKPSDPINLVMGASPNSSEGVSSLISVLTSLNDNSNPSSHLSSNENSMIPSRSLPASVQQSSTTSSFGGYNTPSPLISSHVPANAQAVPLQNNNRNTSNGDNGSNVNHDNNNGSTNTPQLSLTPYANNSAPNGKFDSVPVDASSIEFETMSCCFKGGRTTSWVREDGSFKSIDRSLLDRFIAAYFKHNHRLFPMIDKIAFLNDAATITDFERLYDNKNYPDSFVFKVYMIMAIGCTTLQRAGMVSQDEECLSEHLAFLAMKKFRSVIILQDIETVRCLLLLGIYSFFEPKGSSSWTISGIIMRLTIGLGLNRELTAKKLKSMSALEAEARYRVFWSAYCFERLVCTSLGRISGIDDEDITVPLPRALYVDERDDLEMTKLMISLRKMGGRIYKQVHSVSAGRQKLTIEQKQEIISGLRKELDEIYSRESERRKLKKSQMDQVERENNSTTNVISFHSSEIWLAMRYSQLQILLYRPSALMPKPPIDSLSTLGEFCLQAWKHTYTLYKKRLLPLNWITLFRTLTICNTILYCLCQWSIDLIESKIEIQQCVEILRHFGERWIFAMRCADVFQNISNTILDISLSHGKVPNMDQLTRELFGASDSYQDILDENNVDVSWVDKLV
In short: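 E-scores (a modified Wilcoxon-Mann-Whitney statistic) were assigned by the Universal PBM Analysis Suite to every ungapped eight-base word pooled with its reverse complement. The input came from universal all-10-mer Agilent arrays made double-stranded by primer extension and probed with GST-tagged yeast transcription factors at about 100-200 nM. Fluorescent anti-GST detected bound protein, and masliner normalised the scans.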

| Sequence | PBM E-score |
| --- | --- |
| AGACTTAC | -0.161 |
| AGTCGGCG | 0.239 |
| AGCACCTA | -0.104 |
| CCCACAGC | -0.146 |
| ACATCCGC | 0.339 |
| GGTCCGGA | 0.391 |
| ATTACCTG | -0.0469 |
| TCCACCGA | 0.176 |
| ATTCTTGG | -0.0109 |
| AATACCGA | 0.415 |
| ATTTATTG | -0.0662 |
| AGATAAGC | -0.142 |
| GGTGCTCA | 0.0877 |
| AACGACGG | 0.242 |
| AGTCGGGA | 0.287 |
| GACCGCCA | 0.317 |
| CGGATCTA | 0.424 |
| CCCGGACC | 0.185 |
| ACCCGACC | 0.279 |
| ATAAGGGC | 0.0814 |
| CAGCACTG | -0.172 |
| GCTCGGAC | 0.242 |
| AAGCTCCG | 0.429 |

| Sequence | PBM E-score |
| --- | --- |
| AGTACCGA | 0.439 |
| CTGACCAA | -0.176 |
| GGATAGGA | -0.00719 |
| CTAATCCC | 0.354 |
| GGGCGATA | 0.11 |
| AGACTCCA | -0.139 |
| AGTCAAAA | -0.00563 |
| CACCGTTA | 0.367 |
| AGGCGCTA | 0.0525 |
| CATGTTCA | -0.334 |
| CCACCTAA | -0.0966 |
| TCGGCCCA | 0.105 |
| CTAACGCC | 0.316 |
| AAAAAGCT | -0.205 |
| CTTCAAAG | -0.124 |
| CAGCGTGC | 0.0885 |
| GTCACCGA | 0.285 |
| ACTGGCCG | -0.0443 |
| ACGCGCCT | 0.013 |
| AAGGACCG | 0.383 |
| AAGCGGAT | 0.297 |
| CGGCGCGC | 0.275 |
| AGGTGGTA | 0.165 |

| Sequence | PBM E-score |
| --- | --- |
| ACCAAACG | 0.0282 |
| GGACGGTA | 0.241 |
| ATAAGGCG | -0.00531 |
| AACGGTGA | 0.355 |
| GCATAAGC | 0.0731 |
| AGCATGGC | -0.178 |
| GGGACCGA | 0.257 |
| CCACTAGG | -0.166 |
| ACGGATAA | 0.215 |
| AAGATCGG | 0.352 |
| CTGTGTCC | 0.136 |
| CAACCCCG | 0.371 |
| CCGCTACG | 0.355 |
| CTTTAGCA | 0.133 |
| CAAGGCCG | 0.236 |
| CCGGCACC | 0.278 |
| GACCGCGC | 0.246 |
| AATGTCCG | 0.438 |
| AGGTGTTG | -0.0336 |
| ACCGGGTC | 0.19 |
| CACTGTAG | -0.25 |
| ATAGTACC | 0.359 |
| CAATCCCG | 0.281 |

| Sequence | PBM E-score |
| --- | --- |
| CGACCCGC | 0.198 |
| CAGCCCCG | 0.267 |
| GGCCGCCA | 0.141 |
| ATGAAACG | 0.067 |
| ACCCGCTA | 0.0951 |
| TCTGGGCA | 0.115 |
| ATATGTCG | 0.083 |
| ATCGGTCA | 0.208 |
| GCCTAGGC | -0.0482 |
| CACCGGCA | 0.377 |
| AAAGCCCC | 0.246 |
| ACCTCACA | -0.181 |
| AGAGTCCG | 0.378 |
| AACGCGAC | -0.173 |
| AACTTCTT | -0.0358 |
| CTTCCCCA | -0.184 |
| AATCGCCG | 0.407 |
| CGCGGTAA | 0.343 |
| CGCGCATA | 0.112 |
| ATGATCGG | 0.297 |
| GTGTCCGA | 0.231 |
| AGCTAAAT | 0.088 |
| CCTGAGCG | -0.0867 |

| Sequence | PBM E-score |
| --- | --- |
| CGACGGTA | 0.352 |
| GGGACTAA | 0.246 |
| CTAGTACC | 0.226 |
| CCTGTTTA | 0.0509 |
| CCAGAAGC | 0.0499 |
| AGCCGATC | 0.0924 |
| AGAGACGG | 0.0766 |
| AATGCCTG | -0.102 |
| AGCGCCGC | 0.41 |
| AACACCAT | 0.0943 |
| CGGGGATA | 0.478 |
| CTTAAACC | -0.0424 |
| CTCCGACA | 0.366 |
| GACATCCA | -0.0118 |
| AAGTCCGG | 0.43 |
| CTTTTTAC | 0.145 |
| GCCCGACC | 0.306 |
| CGTGTTAC | -0.0374 |
| CGGTCGTA | 0.381 |
| AACCGCGG | 0.347 |
